ATXN2 expr inh: ATXN2 expression inhibition; actives 0.72% (n = 360,000); HEK-293 ATXN2-luciferase reporter, luminescence, 24 h; AID 1745845; Potency, µM (highest dose often 57 µM), usual class: inhibitors; further: nearly all actives have a fitted effect of over 55% in size
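ATXN2-luciferase reporter cells (luciferase flanked by upstream and downstream ATXN2 gene portions) were treated 24 h at 37 °C with compounds at up to 57 uM. SteadyGlo luminescence gave expression; GF-AFC fluorescence gave viability.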
HepG2 viability: kills HepG2 cells in TGF-b inhibitor counter-screen. HepG2 CAGA-GFP viability, ATP luminescence, 18 h. actives 0.76% (n = 410,000). Potency, µM (series often up to 46.1 µM), usual class: cytotoxic
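CellTiter-Glo luminescence gave cytotoxicity after 18 hours at 37 degrees C. The cells were HepG2 CAGA-GFP in 1% FBS DMEM, stimulated with 500 pg/mL TGF-beta after compound addition. %Activity was normalised to no-cell wells (complete cell-killing) and DMSO (no toxicity), and curves were fitted and classified.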
HT1080-NT tox: kills 2HG-producing HT-1080-NT fibrosarcoma cells | Potency, µM (series often up to 46.1 µM), actives largely listed as cytotoxic | AID 686970 | actives 1.6% (n = 360,000) | HT-1080-NT fibrosarcoma viability, CellTiter-Glo ATP luminescence, 48 h;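 further: NT is the 2HG producing partner of a matched IDH1 knockdown line; nearly all actives have a fitted effect of over 55% in size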
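A 48-hour cytotoxicity screen used HT-1080-NT cells plated 2 hours before compound delivery. ATP-based CellTiter-Glo luminescence measured viability, normalized to DMSO and no-cell controls.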
HT1080 IDH1KD tx: toxicity to HT-1080 IDH1 knockdown cells (counter line) | Potency, µM (top dose mostly 46.1 µM), actives largely listed as cytotoxic | HT-1080 IDH1 knockdown viability, ATP luminescence, 48 h | actives 2% (n = 360,000) | AID 686971
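Assay cells: HT-1080 with IDH1 knockdown, 750 per well, RPMI/5% FBS. Exposure: 48 h at 37 °C following 2 h pre-incubation. Read: CellTiter-Glo luminescence; fitted concentration-response, curve class assigned.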
S2 tox: reduces viability in counter-screen for ATXN expression inhibitors. S2 cells (HEK-293 line with an ATXN2-luciferase reporter) viability, CellTiter-Fluor protease fluorescence, 24 h. Potency, µM (doses to about 56.7 µM), usual class: cytotoxic. actives 0.49% (n = 400,000); further: nearly all actives have a fitted effect of over 40% in size
TGFb inhibitor: inhibitors of TGF-b signaling. HepG2 CAGA-GFP TGF-b/SMAD3 reporter, GFP fluorescence, 18 h; TGF-beta stimulated, 500 pg/mL final. Potency, µM (doses to about 46.1 µM), most hits filed as inhibitors. actives 1.2% (n = 410,000). AID 588855; further: nearly all actives have a fitted effect of over 65% in size
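GFP signal (ex488/em500-530) from TGF-beta-stimulated HEPG2 CAGA-GFP cells, 500 pg/mL final, 18 h at 37 degrees C in DMEM plus 1% FBS, normalized to unstimulated and DMSO-stimulated controls.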
Hits are given with their value; . = inactive; ? = inconclusive; / = no result given; [ ] = dose if it differs, or a comment. Rows were chosen to be rich in hits. Some 3.9% of all compounds tested hit in one or more screens of this group. The call rests on the fitted dose curve; in most records, active means well fitted curve in the direction sought with a large enough effect; inconclusive means small, poorly fitted or top-dose-only effect, or another doubt; inactive means no such curve, though single readings can be large; an effect the other way counts as inactive or inconclusive.

SMILES	ATXN2 expr inh	HepG2 viability	HT1080-NT tox	HT1080 IDH1KD tx	S2 tox	TGFb inhibitor
Cc1ccc(NC2=C/C(=N\S(=O)(=O)c3cccs3)c3ccccc3C2=O)c(C)c1	?	4.47µM	7.31µM	6.51µM	8.91µM	2.51µM
Cc1cc(Nc2cccc(Cl)c2)nc2ccc(NC(=O)COc3ccc(Cl)cc3)cc12	.	.	/	/	/	?
CCc1ccccc1NC(=O)C1(C)Cc2ccccc2C(=O)O1 (stereo unspecified)	.	.	/	/	.	.
O=c1[nH]c2cc([N+](=O)[O-])ccc2c2ccccc12	.	.	.	?	.	.
Oc1ccc(Br)cc1-c1ccnn1-c1ccccc1	?	.	?	7.31µM	.	?
O=[N+]([O-])c1cccc(/C=N/Nc2nccnc2Cl)c1	.	.	?	.	.	?
O=C(/C=C/c1ccccc1)c1ccc2ccccc2c1	.	20µM	23µM	?	.	?
O=C(NC1=C(Nc2ccc(F)cc2)C(=O)c2ccccc2C1=O)c1ccc(Cl)cc1	.	11µM	.	.	.	11µM
COc1ccc(CN2CCC3(CCC(CNC(=O)c4ccco4)O3)CC2)c(OC)c1C (stereo unspecified)	/	/	/	/	.	/
CCOC(=O)CC1CCCCN1C(=O)c1cc(COc2cccc3cnccc23)on1 (stereo unspecified)	/	.	23.1µM	4.11µM	?	.
COc1cc(CNCCO)cc(Cl)c1OCc1ccc(Cl)cc1Cl	15.8µM	.	20.6µM	16.4µM	35.5µM	22.4µM
CCCCCCCCCCCCCC(=O)N[C@H](CO)[C@H](O)c1ccc([N+](=O)[O-])cc1	.	/	/	/	/	/
C[C@@H](O)CNC(=O)c1[nH]cnc1C(=O)Nc1ccc(CNC(=O)OC(C)(C)C)cc1	.	.	.	.	.	.
O=S1(=O)c2ccc(Br)cc2N2CCC[C@@H]2CN1Cc1ccc(Cl)cc1	.	.	.	.	.	.
CCOc1ccc(NC(=O)CSc2oc(-c3ccco3)nc2S(=O)(=O)c2ccc(Cl)cc2)cc1	.	.	/	/	.	.
CCOc1ccc(C(=O)C(CN2CCOCC2)c2ccccc2)cc1 (stereo unspecified)	28.2µM	.	.	9.2µM	/	?
CC(C)C(=O)Nc1cccc(S(=O)(=O)NC2=NCCC2)c1	/	.	.	.	.	.
OC(c1cccc(CN2CCCCC2)c1)c1ncc(-c2cccc(C(F)(F)F)c2)[nH]1 (stereo unspecified)	.	.	21µM	?	.	.
N#C/C(=C\C=C\c1ccccc1[N+](=O)[O-])C(=O)NCc1ccccc1	28.2µM	.	.	?	?	12.6µM
Cc1ccc(/C=[N+](\[O-])c2ccc(N(C)C)cc2)c2nsnc12	?	14.1µM	20.6µM	.	?	7.94µM
CCc1ccc(C2N3CC4(C)CN2CC(c2ccccc2)(C3)C4=O)cc1 (stereo unspecified)	.	.	/	/	.	.
CN1CCN(C(=O)CCN2C(=O)/C(=C\c3ccc(Cl)cc3)SC2=S)CC1	.	.	.	.	.	.
O=C1c2ccccc2-c2nnc(-c3ccc(F)cc3)cc21	.	.	.	.	.	.
Cc1cccc(C)c1NS(=O)(=O)c1ccc(NC(=O)c2ccc(Cl)c([N+](=O)[O-])c2)cc1	/	17.8µM	?	?	25.1µM	?
COc1cccc(C2CNC3(CCCC(C)C3)c3[nH]c4ccccc4c32)c1OC (stereo unspecified)	/	.	?	?	11µM	?
Clc1ccc(-c2nc(NCCCN3CCOCC3)c3ccccc3n2)cc1	?	.	23µM	?	.	?
O=C(c1ccc(Cl)cc1)c1c[nH]c(C(=O)NNc2cccc(Cl)n2)c1	.	.	23.1µM	?	.	.
COc1cccc(NC(=O)c2oc3ccc(S(=O)(=O)N4CCC5(CC4)OCCO5)cc3c2C)c1	/	.	/	/	/	.
CCOC(=O)c1cc(C)n(CC2CCC(C(=O)Nc3ccc(C)cc3)CC2)c1C (stereo unspecified)	/	.	/	/	/	?
Cc1ccc2c(c1)Oc1ccc(NC(=O)CCCl)cc1C(=O)N2	/	.	?	16µM	.	?
